From PubChem BioAssay (Tox21)
Where “and” joins values, the source holds several entries; their conditions need not be identical. Equal entries are not always repeated. Inconclusive results are not listed. Where a call stands in place of a potency, no number is given. Calls of active or inactive are those of the source. Calls come from the whole dose curve; as a rule, active = well fitted cell-killing curve with a large enough effect in the repeat runs; inconclusive = weak or mixed curves, or effect the other way; inactive = flat fitted curve, though single readings scatter.

Assay: qHTS assay to identify small molecule antagonists of the estrogen receptor alpha (ER-alpha) signaling pathway using the BG1 cell line in the presence of 0.1 nM 17-beta-estradiol - cell viability counter screen (AID 1259241); note: nearly all actives have a fitted effect of over 40% in size
Settings: VM7Luc4E2 (BG1) viability, CellTiter-Fluor protease, 22 h, 0.1 nM estradiol agonist added; series mostly up to 92.4 µM; activity change, negative = cytotoxicity: at the top concentration
Excerpt: National Center for Advancing Translational Sciences [NCATS]
NIH Chemical Genomics Center [NCGC]
U.S. Environmental Protection Agency [EPA]
National Institutes of Environmental Health Sciences [NIEHS]
National Toxicology Program [NTP]
U.S. Food and Drug Administration [FDA]
Estrogen receptor (ER), a member of the nuclear hormone receptor plays an important role in development, metabolic homeostasis and reproduction. Two subtypes of ER, ER-alpha and ER-beta, have similar expression patterns with some uniqueness in both types. Endocrine disrupting chemicals (EDCs) and their interactions with steroid hormone receptors like ER causes disruption of normal endocrine function. Therefore, it is important to understand the effect of environmental chemicals in ER signaling pathway. For identifying ER antagonists, VM7Luc4E2 cell line was used to screen against Tox21 compound libraries.
VM7Luc4E2 cell line (provided by Denison MS, University of California) endogenously express full-length ER-alpha and is stably transfected with a plasmid containing four estrogen responsive elements (ERE) upstream of a luciferase reporter gene. The current screening for identification of ER-alpha inhibitors against Tox21 compound libraries used lower concentration (0.1 nM) of 17beta-Estradiol as a stimulator. The cytotoxicity of the Tox21 compound libraries against VM7Luc4E2 cell line was tested by measuring live-cell protease activity using CellTiter-Fluor assay in the same wells.
Tox21 Assay Protocol Summary:
VM7Luc4E2 cells were cultured in phenol red free assay medium containing 10% charcoal stripped FBS for 5 days prior to the assay. The cells were dispensed at 4,000 cells/well in 4 uL of assay medium into white wall/solid-bottom 1536-well plates (Corning Life Sciences, Corning, NY) using a Multidrop Combi (ThermoFisher Scientific, Waltham, MA) dispenser. After the assay plates were incubated at 37C and 5% CO2 for 24 hr, 23 nL of compounds dissolved in DMSO, positive controls or DMSO only was transferred to the assay plates by a Pintool station (Kalypsys, San Diego, CA). The transfer of compounds was followed by the addition of 1 uL of 0.1 nM (final concentration) agonist (17beta-Estradiol)/assay medium using a Flying Reagent Dispenser (FRD, Aurora Discovery, San Diego, CA). The plates were incubated at 37C and 5% CO2 for 22 hr. For cytotoxicity assay, 1 uL of CellTiter-Fluor reagent (Promega Corporation, Madison, WI) was added to each well using the FRD and after 30 min incubation at 37C and 5% CO2, The fluorescence intensity was measured using ViewLux plate reader (PerkinElmer, Shelton, CT).
Potency is the fitted concentration of half-maximal effect.

| SMILES | Potency | activity change, negative = cytotoxicity |
| --- | --- | --- |
| CCCC[n+]1ccccc1C | inactive | – |
| CCCCn1cc[n+](C)c1 | inactive | – |
| CNC | inactive | – |
| COc1ccc(N)cc1 | inactive | – |
| OCCOc1ccccc1 | inactive | – |
| CC[N+](CC)(CC)CC | inactive | – |
| CN(C)[C@@H]1C(=O)C(C(N)=O)=C(O)[C@@]2(O)C(=O)C3=C(O)c4c(O)cccc4[C@@](C)(O)[C@H]3[C@H](O)[C@@H]12 | inactive | – |
| C=CCOC(Cn1ccnc1)c1ccc(Cl)cc1Cl (stereo not given) | – | -6.73% [at 42.5 µM] (inactive) |
| CCCCn1cc[n+](C)c1C | inactive | – |
| CC(Cl)(Cl)C(=O)O | inactive | – |
| CC[N+]1(C)CCCC1 | inactive | – |
| N#CS | inactive | – |
| Nc1ccc(Cl)cc1 | inactive | – |
| C[C@]12CCC(=O)C=C1CC[C@@H]1[C@@H]2CC[C@]2(C)C(=O)CC[C@@H]12 | inactive | – |
| CCCCCCCCCCCC(=O)O | inactive | – |
| CC[n+]1ccccc1 | inactive | – |
| CCNc1nc(Cl)nc(NCC)n1 | inactive | – |
| CCC(=O)C(CC(C)N(C)C)(c1ccccc1)c1ccccc1 (stereo not given) | inactive | – |
| CCCn1cc[n+](C)c1 | inactive | – |
| CCCCCCCCCCCCOS(=O)(=O)O | inactive | – |

| SMILES | Potency | activity change, negative = cytotoxicity |
| --- | --- | --- |
| O=c1[nH]c(=O)n(Cl)c(=O)n1Cl | inactive | – |
| O=P1(N(CCCl)CCCl)NCCCO1 (stereo not given) | inactive | – |
| CCn1cc[n+](C)c1C | inactive | – |
| COP(=O)(OC)OC=C(Cl)Cl | inactive | – |
| CCOP(=S)(OCC)Oc1ccc2c(C)c(Cl)c(=O)oc2c1 | inactive | – |
| CC(=O)O | inactive | – |
| Cc1cc(-c2ccc(N)c(C)c2)ccc1N | inactive | – |
| Cc1cc(Cl)ccc1N | inactive | – |
| CCCCCCCCCCCCn1cc[n+](C)c1 | inactive | – |
| CC(=O)[O][Hg][c]1ccccc1 | 4.81 µM (active) and 9.69 µM (active) and 11.9 µM (active) | – |
| CCCCCCCCn1cc[n+](C)c1 | inactive | – |
| CCCC[n+]1cccc(C)c1 | inactive | – |
| O=[N+]([O-])c1ccccc1O | inactive | – |
| O=S(=O)(O)O | inactive | – |
| C[N+](C)(C)Cc1ccccc1 | inactive | – |
| O=C(O)C(Cl)Cl | inactive | – |
| CCCC[n+]1ccccc1 | inactive | – |
| CCCC[N+]1(C)CCCCC1 | inactive | – |
| Nc1ccc(-c2ccc(N)c(Cl)c2)cc1Cl | inactive | – |
| Nc1ccc(-c2ccc(N)cc2)cc1 | inactive | – |
